Source: PubChem (Broad Institute)
Compounds with a hit are over-represented: about 2.2% of the library has one in this group of screens.
EBV LMP1 NFkB: Epstein-Barr LMP1 NF-kappaB reporter inhibition; LMP1-induced NF-kappaB luciferase reporter cells, luminescence; 350,000 compounds, 0.69% hits; inhibition, % at 12.5 µM; in the data active = inhibition above about 41%; inconclusive = no clear call, values can overlap the other calls
LGR2 antag: inhibitors of bursicon-induced Drosophila LGR2 receptor cAMP signaling; HEK293 LGR2, CRE-luciferase, bursicon-stimulated, 4 h; inhibition, % at 9.99 µM; 380,000 compounds, 0.35% hits;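 active = drop in luminescence signal, shown as inhibition above about 50% in the replicate tests, limit read from the data, passing the limit was not always enough; inconclusive = probably only some replicates passing the limit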;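 note: agonist challenge used bursicon conditioned medium at about half maximal strength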
EWS-Fli inh: blocks EWS/Fli oncoprotein-driven transcription; A673 NR0B1-luciferase reporter, viability-normalised; inhibition, % at 12.6 µM; 350,000 compounds, 0.67% hits;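 active = mean inhibition of at least 50% after viability correction, with every replicate also passing that limit; inconclusive = mean reaches 50% but only one of two replicates passes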;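 note: firefly luciferase signal divided by Alamar Blue viability fluorescence both relative to DMSO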
MITF TRPM1 inh: inhibitors of MITF-driven TRPM1 promoter in melanoma cells; SK-MEL-5 TRPM1 promoter luciferase, 24 h; inhibition, % at 12.5 µM; 330,000 compounds, 0.83% hits; AID 488899;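 active = mean inhibition across replicates of 60% or more, whatever share of single replicates reaches that level; inconclusive = some that reach 60%, reason not given; inactive = mean inhibition across replicates below 60%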
Shn3 inh set2: reduces Shn3 3'UTR luciferase signal in osteoblasts | Clone20 osteoblast Shn3 3'UTR firefly luciferase, 24 h | inhibition, % at 12.5 µM | 360,000 compounds, 0.52% hits;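 active = mean inhibition of at least 75% with every replicate also reaching 75%; inconclusive = mean inhibition at least 75% but some replicate below; inactive = mean inhibition below 75%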
PAX8 reporter: lowers PAX8-driven luciferase in RMG-I cells | RMG-I TPO-luciferase reporter, SteadyGlo, 24 h | inhibition, % at 12.6 µM | 360,000 compounds, 1.2% hits | AID 652154;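 active = mean replicate inhibition at least 60% with every replicate also reaching 60%; inconclusive = only one of the two criteria is met; inactive = mean below 60% and not all replicates reaching 60%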;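 note: luciferase light reporting Pax8 driven TPO promoter activity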
Each line names hits and unclear results; the compound was inactive in the other large screens.

CCOC(=O)c1nc(NCc2ccccc2F)c2ccccc2n1	EBV LMP1 NFkB 77
Cc1csc(N/N=C/c2ccccc2F)n1	EBV LMP1 NFkB 87
C[C@@H]1CN([C@@H](C)CO)C(=O)c2cc(NS(=O)(=O)c3cn(C)cn3)ccc2O[C@@H]1CN(C)S(C)(=O)=O	none (no result: EBV LMP1 NFkB, MITF TRPM1 inh, Shn3 inh set2, PAX8 reporter)
Cc1cc(C(=O)CSc2nnc(-c3cccs3)o2)c(C)n1-c1ccccc1	EBV LMP1 NFkB 58.4 (no result: LGR2 antag, EWS-Fli inh)
CC(=O)Nc1ccc(CNc2ncnc3ccc(-c4c(C)noc4C)cc23)cc1	EWS-Fli inh 70
Cc1ccccc1C(=O)O/N=C(\N)c1ccncc1	EBV LMP1 NFkB 56 (no result: LGR2 antag)
CC(=O)N1[C@H](C(=O)NCc2ccccc2F)[C@@H](CO)[C@@H]2Cn3c(ccc(-c4ccccc4)c3=O)[C@@H]21	none (no result: EBV LMP1 NFkB, MITF TRPM1 inh, Shn3 inh set2)
CNC[C@@H]1Oc2ccc(NS(=O)(=O)c3cn(C)cn3)cc2C(=O)N([C@@H](C)CO)C[C@@H]1C	none (no result: EBV LMP1 NFkB, MITF TRPM1 inh, Shn3 inh set2)
CC(=O)Oc1ccc(/C=C2/Oc3ccccc3C2=O)cc1	none
CS(=O)(=O)c1ccc(C(=O)OCC(=O)N2CCOCC2)cc1[N+](=O)[O-]	Shn3 inh set2 95.2 (no result: EBV LMP1 NFkB, MITF TRPM1 inh)
Oc1cc(NCCN2CCOCC2)cc2cccnc12	MITF TRPM1 inh inconclusive, PAX8 reporter inconclusive
C#CCN(C[C@@H]1[C@@H](OC(=O)NCCCCCC)[C@@H](OC(=O)NCCCCCC)Cn2c(=O)ccc(=O)n21)S(=O)(=O)c1ccc(C)cc1	EBV LMP1 NFkB 89.9, LGR2 antag inconclusive, EWS-Fli inh 66.5, PAX8 reporter 112.7 (no result: MITF TRPM1 inh)
C[C@H]1CCCCO[C@H](CN(C)Cc2ccc(C(F)(F)F)cc2)[C@@H](C)CN([C@@H](C)CO)C(=O)c2cc(NC(=O)c3ccccc3)ccc2O1	PAX8 reporter 85 (no result: EBV LMP1 NFkB, MITF TRPM1 inh, Shn3 inh set2)
C[C@H](CO)N1C[C@H](C)[C@@H](CN(C)C(=O)Nc2ccccc2)Oc2ccc(NS(=O)(=O)c3ccc(Cl)cc3)cc2CC1=O	none (no result: EBV LMP1 NFkB, MITF TRPM1 inh, Shn3 inh set2)
O=C(Nc1ccccc1F)N1C[C@H]2[C@@H](c3ccccc31)[C@@H](CO)N2C(=O)C1CCOCC1	none (no result: EBV LMP1 NFkB, MITF TRPM1 inh, Shn3 inh set2)
COc1cc(/C=N/Nc2nnc3c(n2)[nH]c2ccccc23)ccc1O	PAX8 reporter 80.2 (no result: LGR2 antag)
CCCC[n+]1ccn(C2=C([O-])c3ccccc3C(=O)/C2=N\S(=O)(=O)c2ccc(Br)cc2)c1	MITF TRPM1 inh 94
NC(=S)NCc1cccnc1	none
O=C(NC(=S)/C(=C1\CCCCCN1)[N+](=O)[O-])c1ccccc1	EBV LMP1 NFkB 40.3 (no result: LGR2 antag, EWS-Fli inh, PAX8 reporter)
COc1ccc(C2=NN(C(=O)COc3ncnc4ccccc34)C(c3ccco3)C2)cc1 (stereo unspecified)	none
CO[C@@H]1CN(C)C(=O)c2ccc(NC(=O)c3ccccn3)cc2OC[C@@H](C)N(CC2CC2)C[C@H]1C	none (no result: EBV LMP1 NFkB, LGR2 antag, MITF TRPM1 inh, Shn3 inh set2)
CCCOc1ccc(F)cc1-c1cc(C(=O)Nc2cc(OC)c(OC)c(OC)c2)[nH]n1	LGR2 antag 51 (no result: EBV LMP1 NFkB, MITF TRPM1 inh)
CCCCSc1ccc2nc(-c3ccc(C#N)cc3)cn2c1	none (no result: EWS-Fli inh, PAX8 reporter)
COc1cc(CN2C[C@@H]3N[C@H](C2)C3c2ccc(-c3ccncc3)cc2)cc(OC)c1 (stereo partly specified)	none (no result: EBV LMP1 NFkB, MITF TRPM1 inh, Shn3 inh set2)
C[C@H]1CCCCO[C@@H](CN(C)Cc2ccc(C(F)(F)F)cc2)[C@@H](C)CN([C@@H](C)CO)C(=O)c2cc(NC(=O)c3ccccc3)ccc2O1	PAX8 reporter 87 (no result: EBV LMP1 NFkB, MITF TRPM1 inh, Shn3 inh set2)
O=C(CSc1nnc(-c2cccs2)o1)c1cccs1	none (no result: EWS-Fli inh, PAX8 reporter)
Cc1ccc(C(=O)O/N=C(\N)c2ccccc2)c(Cl)c1	LGR2 antag 97, EWS-Fli inh 75
C[C@H](CO)N1C[C@H](C)[C@@H](CN(C)Cc2ccc(Cl)c(Cl)c2)OCCCC[C@H](C)Oc2ccc(NS(=O)(=O)c3cccs3)cc2C1=O	PAX8 reporter 71.1 (no result: EBV LMP1 NFkB, MITF TRPM1 inh, Shn3 inh set2)
COc1ccc(/C=C/c2cc(C(=O)O)c3ccccc3n2)cc1	EBV LMP1 NFkB 80.0, EWS-Fli inh 70.0
CO[C@H]1CN(C)C(=O)c2ccc(NC(C)=O)cc2OC[C@@H](C)N(C(=O)C2CCCCC2)C[C@@H]1C	none (no result: EBV LMP1 NFkB, MITF TRPM1 inh, Shn3 inh set2)
O=[N+]([O-])c1ccc(S(=O)Cc2ccccc2)c([N+](=O)[O-])c1 (stereo unspecified)	LGR2 antag 60.1, MITF TRPM1 inh 97.0, Shn3 inh set2 95.0, PAX8 reporter 121.1
C[C@H]1CCCCO[C@H](CN(C)C(=O)Nc2cccc3ccccc23)[C@@H](C)CN([C@@H](C)CO)C(=O)c2cc(NS(=O)(=O)c3ccc(F)cc3)ccc2O1	PAX8 reporter 87 (no result: EBV LMP1 NFkB, MITF TRPM1 inh, Shn3 inh set2)
Cc1nn(-c2nc3ccccc3[nH]2)c(=O)c2ccccc12	EBV LMP1 NFkB 81.3, LGR2 antag 103.1, EWS-Fli inh 88.0, MITF TRPM1 inh 96.1, Shn3 inh set2 92.7, PAX8 reporter 105.3
CC#CC[N+](C)(C)CCCCCCCCCCCC	MITF TRPM1 inh 64.7, PAX8 reporter 82.6
CN(C)CC(C)(C)CNS(=O)(=O)c1ccc(OC(F)(F)F)cc1	EBV LMP1 NFkB 47
N#C/C(=C/c1ccc(N2CCCCCC2)o1)c1ccc(Cl)cc1	Shn3 inh set2 96 (no result: LGR2 antag, EWS-Fli inh, PAX8 reporter)
O=[N+]([O-])c1ccc(N/N=C/c2cn(-c3ccccc3)nc2-c2ccccc2)cc1	none (no result: LGR2 antag, EWS-Fli inh, PAX8 reporter)
Cc1noc(C)c1NC(=O)Nc1ccc2c(c1)C(=O)N([C@@H](C)CO)C[C@@H](C)[C@@H](CN(C)Cc1ccc(C(F)(F)F)cc1)O2	none (no result: EBV LMP1 NFkB, EWS-Fli inh, MITF TRPM1 inh, Shn3 inh set2)
C#CCCc1ccccc1/C=[N+](/C)[O-]	MITF TRPM1 inh 65.5
O=C(NCC[C@H]1CC[C@H](NC(=O)c2cnccn2)[C@@H](CO)O1)Nc1ccc(Cl)cc1	none (no result: EBV LMP1 NFkB, MITF TRPM1 inh, Shn3 inh set2)
C[C@H](CO)N1C[C@H](C)[C@@H](CN(C)C)OCCCC[C@H](C)Oc2ccc(NS(=O)(=O)c3ccccc3)cc2C1=O	none (no result: EBV LMP1 NFkB, MITF TRPM1 inh, Shn3 inh set2)
C=CCNC(=S)N/N=C(\C)c1ccccn1	EBV LMP1 NFkB 80, Shn3 inh set2 91, PAX8 reporter 95 (no result: LGR2 antag, EWS-Fli inh)
C[C@@H]1CCCCO[C@@H](CN(C)Cc2ccc(C(F)(F)F)cc2)[C@@H](C)CN([C@H](C)CO)C(=O)c2cc(NC(=O)c3ccccc3)ccc2O1	none (no result: EBV LMP1 NFkB, MITF TRPM1 inh, Shn3 inh set2)
C[C@H](CO)N1C[C@H](C)[C@@H](CN(C)C(=O)c2ccncc2)OCCCC[C@H](C)Oc2ccc(NC(=O)c3ccccc3)cc2C1=O	none (no result: EBV LMP1 NFkB, EWS-Fli inh, MITF TRPM1 inh, Shn3 inh set2)
O=C1c2ccccc2-c2onc3ccc(Oc4ccccc4)c1c23	EBV LMP1 NFkB 53.2, MITF TRPM1 inh 97.1, Shn3 inh set2 90.5 (no result: EWS-Fli inh, PAX8 reporter)
O=C(c1cccs1)N1C[C@@H](O)[C@H](n2cc(C3CC3)nn2)C[C@@H]1c1ccccc1	none (no result: MITF TRPM1 inh)
C[C@@H]1CN([C@H](C)CO)C(=O)Cc2cc(NC(=O)CCC(F)(F)F)ccc2O[C@H]1CN(C)CC1CCCCC1	none (no result: EBV LMP1 NFkB, MITF TRPM1 inh, Shn3 inh set2, PAX8 reporter)
CCCNC(=O)[C@@H]1[C@@H](CO)[C@@H]2Cn3c(ccc(-c4ccccc4F)c3=O)[C@@H]2N1C(C)=O	none (no result: EBV LMP1 NFkB, MITF TRPM1 inh, Shn3 inh set2, PAX8 reporter)
Cc1onc(-c2ccccc2)c1C(=O)NC(=S)NNC(=O)c1ccc(O)cc1O	EBV LMP1 NFkB 42.7, PAX8 reporter 85.8 (no result: EWS-Fli inh)
O=C1CS(=O)(=O)C(c2ccccc2)N1c1ccc(-c2ccccc2)cc1 (stereo unspecified)	none (no result: EBV LMP1 NFkB, LGR2 antag, MITF TRPM1 inh, Shn3 inh set2)
CC(CCc1ccccc1)NC(=O)COC(=O)c1ccc(S(C)(=O)=O)c([N+](=O)[O-])c1 (stereo unspecified)	Shn3 inh set2 96.7
Cc1noc(C)c1S(=O)(=O)N(C)C[C@H]1OCCCC[C@H](C)Oc2ccc(NC(=O)Nc3ccc(F)cc3)cc2C(=O)N([C@@H](C)CO)C[C@@H]1C	none (no result: EBV LMP1 NFkB, MITF TRPM1 inh, Shn3 inh set2)
